# Bioassay records as filed in PubChem BioAssay.
# Most compounds without a hit are left out; they make up all but 11% or so of the library.
# IL-1B inflam inh: inhibitors of inflammasome signaling (IL-1 beta secretion); THP-1 LPS/ATP IL-1B secretion, AlphaLISA, 16 h; stronger effect = lower value; activity change, % at 57.5 µM; 4.7% of 360,000 active; AID 743279; in the data active = activity change below about -50%; inconclusive = mostly about -30% to -49%; note: % is set by controls: 0 for no effect and ±100 for the full control effect
#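 THP-1 cells pretreated 1 hr with compounds (up to 57.5 uM final), then stimulated with LPS (250 ng/mL final) plus ATP (1.25 mM final); secreted IL-1B measured by AlphaLISA after 16 hr, decreased signal indicating inhibition.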
# Gal4-VP16 FLuc: Gal4-VP16 reporter inhibition counter-screen; Potency, µM (doses to about 53.6 µM), for the others: at the top dose activity, negative = inhibition, actives largely listed as inhibitors; 3.5% of 310,000 active; Drosophila S2 Gal4-VP16 UAS-luciferase, luminescence, 20 h; AID 2546;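 note: Gal4-VP16 expression switched on by copper sulfate through the metallothionein promoter; potency is the fitted concentration of half-maximal effect; % is set by controls: 0 for no effect and ±100 for the full control effect; nearly all actives have a fitted effect of over 50% in size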
# RORgamma inh: blocks mouse ROR gamma transcriptional activity; Potency, µM (top dose mostly 53.6 µM), inactives show top-dose activity change, negative = inhibition, actives largely listed as inhibitors; P51450; 5.4% of 310,000 active; AID 2551; Drosophila S2 Gal4-RORgamma UAS-luciferase reporter, 20 h; note: potency is the fitted concentration of half-maximal effect; % is set by controls: 0 for no effect and ±100 for the full control effect; nearly all actives have a fitted effect of over 60% in size
# Target sequence (P51450 whole entry, looked up, the tested form may be a part): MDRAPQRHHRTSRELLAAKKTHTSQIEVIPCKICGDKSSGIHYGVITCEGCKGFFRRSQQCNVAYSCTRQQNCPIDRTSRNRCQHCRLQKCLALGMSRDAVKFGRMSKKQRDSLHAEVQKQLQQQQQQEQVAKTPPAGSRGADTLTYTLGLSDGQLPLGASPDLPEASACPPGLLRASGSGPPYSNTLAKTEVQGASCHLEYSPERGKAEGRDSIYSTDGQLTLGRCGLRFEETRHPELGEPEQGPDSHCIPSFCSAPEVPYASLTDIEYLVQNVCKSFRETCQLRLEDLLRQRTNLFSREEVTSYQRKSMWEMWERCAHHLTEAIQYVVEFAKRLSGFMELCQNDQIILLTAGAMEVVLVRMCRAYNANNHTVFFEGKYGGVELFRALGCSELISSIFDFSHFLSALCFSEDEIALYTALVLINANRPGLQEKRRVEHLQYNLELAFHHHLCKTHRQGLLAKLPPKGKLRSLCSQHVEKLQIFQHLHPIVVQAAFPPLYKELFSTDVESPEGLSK
#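 ROR gamma transcriptional activity was tracked as Gal4-UAS luciferase output in stably transfected Drosophila Schneider cells, with compound added 1 hr before 700 uM copper sulfate induction and a 20 hr ambient-temperature incubation.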
# SW480 rereplic: induces DNA re-replication in SW480 colon adenocarcinoma cells; Potency, µM (top dose mostly 46.1 µM), for the others: top-dose re-replication activation, usual class: activators; SW480 DNA re-replication, Hoechst DNA content imaging, 48 h; AID 624297; 1.8% of 340,000 active; note: potency is the fitted concentration of half-maximal effect; % of control where 0% means no effect; nearly all actives have a fitted effect of over 55% in size
#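 Per well, 250 cells were exposed to pinned compound for 48 hr. Nuclear DNA was visualised with Hoechst (40 min, 37 C) and total object intensity recorded by fluorescence scanning.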
# MCF10A rerep: DNA re-replication induction in MCF 10a cells. 2.9% of 350,000 active. Potency, µM (doses to about 46.1 µM), without a hit: at the highest dose activity, positive = re-replication, hits mostly activators. MCF 10A DNA re-replication, Hoechst nuclear intensity, 48 h; note: potency is the fitted concentration of half-maximal effect; % of control where 0% means no effect; nearly all actives have a fitted effect of over 50% in size
# An asterisk follows results filed as active; ? = inconclusive; nt = no result shown; [ ] = remark or other dose. Unless noted, calls come from the whole dose curve; as a rule, active = well fitted curve in the direction sought with a large enough effect; inconclusive = small, poorly fitted or top-dose-only effect, or another doubt; inactive = no such curve, though single readings can be large; an effect the other way counts as inactive or inconclusive.
SMILES,IL-1B inflam inh,Gal4-VP16 FLuc,RORgamma inh,SW480 rereplic,MCF10A rerep
COC1C(CO)OC(n2c3c(Cl)cccc3c3c4c(c5c6cccc(Cl)c6[nH]c5c32)C(=O)NC4=O)C(O)C1O (configuration not stated),-63*,nt,nt,1.6µM*,-5%
COc1cc(CNc2ccc(N3CCN(C(C)=O)CC3)cc2)ccc1OCc1ccc(F)cc1,-19,-6%,?,1%,10µM*
COc1ccc(/C=N/n2cnn(Cc3ccccc3Cl)c2=S)cc1OC,-55*,?,22%,4%,?
CC1(C(=O)NS(=O)(=O)c2ccc3ccccc3c2)CCN1C(=O)Cc1ccc(-c2ccccc2)cc1 (configuration not stated),2,nt,nt,nt,nt
CCOc1cccc(CN2CCCC(N3CCc4ccccc4C3)C2)c1O (configuration not stated),-4,-3%,2%,1%,0%
O=C(Cc1ccccc1)NCC(=O)N/N=C/c1ccc([N+](=O)[O-])s1,?,-22%,-34%,15µM*,5%
CCOC(=O)[C@]12CCC=C1N(Cc1ccc3c(c1)OCO3)C(=O)[C@H](CC(=O)NCc1ccccc1)C2,0,nt,nt,nt,nt
COc1ccc(-c2nc(N3CCCC3)[nH]c(=O)c2C#N)cc1,9,-8%,7%,-9%,?
C/C(=N\NC(=O)c1ccc(O)cc1)c1cc2ccccc2o1,-7,10µM*,6.3µM*,-2%,0%
O=C(Nc1ccc(Oc2cccnc2)cc1)c1cccc([N+](=O)[O-])c1,-56*,-5%,?,2%,9%
COc1ccc(C2CC(c3ccc4ccccc4c3)=NN2C(=O)CNC2CCCCC2)cc1 (configuration not stated),-51*,-2%,-39%,?,?
Cc1cc(S(=O)(=O)N(Cc2ccc(C(C)C)cc2)CC2CCCO2)ccc1-n1cnnn1 (configuration not stated),-79*,-3%,2%,-1%,3%
O=C(Nc1ccc(OCC(F)(F)C(F)F)c(C(F)(F)F)c1)c1ccc(Cl)cc1,-104*,nt,nt,?,23µM*
CN(C)CCCNC(=S)NCCNc1nc2cc3c(cc2cc1C#N)OCO3,-3,-2%,0%,15µM*,21µM*
CC(=O)c1c(N2CCN(CCO)CC2)nc(=S)n(-c2ccccc2)c1C,0,-1%,18%,-21%,-1%
Cc1nc2ccccc2n1CCc1ccccc1,12,-4%,11µM*,-3%,15%
COc1ccc(C(=O)n2cnc3ccccc32)cc1,11,18%,-11%,-4%,1%
Cc1ccc(C)c(N(C(=O)c2snc(C(N)=O)c2N)C(C(=O)NCC2CCCO2)c2ccc(C)o2)c1 (configuration not stated),-3,-2%,-2%,5%,5%
Cc1cccc(-n2c(Cc3ccccc3)n[nH]c2=S)c1,10,14µM*,4µM*,-4%,2%
CCCN1CCC(=O)N(C(CSc2ccc(OC)cc2)CC(C)C)CC1 (configuration not stated),nt,-12%,39%,nt,nt
Cc1c(Cl)cccc1NC(=S)N(Cc1cccs1)C1CCCC1,19,?,11µM*,0%,5%
CCOC(=O)C1=C(c2ccccc2)O/C(=C(/C#N)C(F)(F)F)S1,nt,16µM*,14µM*,nt,nt
COc1cc(/C=N/NC(=O)c2cccnc2)ccc1OS(=O)(=O)c1ccc(C)cc1,0,-12%,-5%,?,0%
CO[C@H]1COC(=O)C/C=C\[C@H](C)[C@@H](OC)COC(=O)[C@H](C)COC(=O)C/C=C\[C@@H]1C,nt,-2%[10 µM],5%[10 µM],nt,nt
O=C(Cc1cccs1)OCC(=O)c1ccco1,0,1%,0%[10 µM],3%,-2%
SMILES,IL-1B inflam inh,Gal4-VP16 FLuc,RORgamma inh,SW480 rereplic,MCF10A rerep
COCC1=Cc2cc3c(cc2C(C(C(=O)OC)C(=O)OC)N1C(=O)OC)OCO3 (configuration not stated),nt,-5%,1%,nt,nt
Cc1ccc2nc(-c3ccc(C#N)cc3)c(Cc3cccc(Cl)c3)n2c1,0,nt,nt,nt,nt
COC(=O)c1ccc2c(c1)c(-c1ccccc1)c(-c1ccccc1)n2C,-6,nt,nt,-53%,?
Cc1cc(NC(=S)N(CCN2CCOCC2)Cc2ccccc2F)ccc1Cl,-58*,?,10µM*,7%,-3%
CCN(CC(=O)Nc1ccc2c(c1)OCCO2)C(=O)c1ccc(S(=O)(=O)N(C)C)cc1,1,nt,nt,14%,5%
CCCCNC(=O)C[C@@H]1C[C@@]2(C(=O)OC)CCCCC=C2N(Cc2ccccc2)C1=O,16,nt,nt,nt,nt
